System: Vero E6 infected with SARS-CoV-2
Assay: inhibition of SARS-CoV-2 cytopathic effect; higher = more antiviral protection, active = above 15
Details: 48 h

Measured: inhibition of SARS-CoV-2 cytopathic effect

CC[C@@H]1C(=O)N(C)c2cnc(Nc3ccc(C(=O)N[C@H]4CC[C@H](N5CCN(CC6CC6)CC5)CC4)cc3OC)nc2N1C(C)C [volasertib]
inactive: 1 nM 4.01% | 8.33 nM -1.24% | 100 nM -0.02% | 833.33 nM -9.3% | 10000 nM -14.9%

O=C1C[C@@]2(C(=O)N1)C(=O)N(Cc1ccc(Br)cc1F)C(=O)c1cccn12 [ranirestat]
inactive: 1 nM 0.68% | 8.33 nM 1.21% | 100 nM 2.23% | 833.33 nM 3.78% | 10000 nM 1.01%

Oc1cc(O)c(Cl)cn1 [gimeracil]
inactive: 1 nM -0.94% | 8.33 nM 0.32% | 100 nM -0.13% | 833.33 nM -0.16% | 10000 nM 1.36%

CC(C)c1ccc(C(=O)N=C(N)N)cc1S(C)(=O)=O [cariporide]
inactive: 1 nM 0.61% | 8.33 nM 4.56% | 100 nM 2.44% | 833.33 nM 1.5% | 10000 nM -0.17%

CC(C)n1nccc1-c1ncccc1COc1cccc(O)c1C=O [voxelotor]
inactive: 1 nM -1.1% | 8.33 nM -1.17% | 100 nM -0.23% | 833.33 nM 0.27% | 10000 nM 6.93%

CCC(=O)N1CCN(c2ccc(-n3c(=O)ccc4cnc5ccc(-c6cnc7ccccc7c6)cc5c43)cc2C(F)(F)F)CC1 [torin-1]
inactive: 1 nM 1.59% | 8.33 nM -1.08% | 100 nM 0.88% | 833.33 nM -0.28% | 10000 nM -0.2%

C[C@]12CC[C@H](O)C[C@H]1CC[C@@H]1[C@@H]2CC[C@]2(C)[C@@](O)(c3ccoc3)CC[C@]12O [rostafuroxine]
inactive: 1 nM 3.43% | 8.33 nM -0.48% | 100 nM 1.69% | 833.33 nM -1.79% | 10000 nM -1.77%
